Experimental data reported in PubChem BioAssay (EPA / NIEHS).
Records with an inconclusive call do not appear. Active and inactive are the calls of the source. Rule for the calls: active = hit-call score of the fitted dose curve at least 0.9, where 1 is the maximum; inconclusive = response in the unintended direction; inactive = score below 0.9.

Molecular target: human Adenosine A1 Receptor (AdoRA1), ADORA1 (gene 134) (UniProt P30542)
Experiment: NVS_GPCR_hAdoRA1: NovaScreen (NVS) G Protein-Coupled Receptor Assay for human Adenosine A1 Receptor (AdoRA1) (AID 2283254)
Procedure, shortened: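 Hum. cortical membranes + radioligand, cmpd 1 h; filtration, scintillation count. Readout = decrease vs DMSO. Primary 25 uM dup; hits → conc. series.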

Sequence of human Adenosine A1 Receptor (AdoRA1), ADORA1 (gene 134) (P30542 whole entry, looked up): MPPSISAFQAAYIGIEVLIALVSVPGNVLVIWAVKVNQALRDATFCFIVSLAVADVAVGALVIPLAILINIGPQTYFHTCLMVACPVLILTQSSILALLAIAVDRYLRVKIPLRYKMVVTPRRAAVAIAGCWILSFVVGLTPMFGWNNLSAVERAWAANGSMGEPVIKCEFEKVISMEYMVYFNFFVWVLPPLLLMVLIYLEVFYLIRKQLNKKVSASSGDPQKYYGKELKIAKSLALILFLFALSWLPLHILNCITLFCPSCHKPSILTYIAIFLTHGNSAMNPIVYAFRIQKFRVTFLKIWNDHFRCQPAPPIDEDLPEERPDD

Question: How did the AC50 turn out when `COc1cc2ncnc(Nc3cccc(Cl)c3)c2cc1OC` was run?
Answer: Its AC50 is 9.94 µM (active).

Question: With `Cc1c(Cl)c(=O)oc2cc(O)ccc12` as the molecule, how does the outcome read?
Answer: The outcome was “inactive”.
